# Screening data (PubChem)
# MmCpn inh = M. maripaludis TRiC chaperonin inhibition; hit rate 0.031% among 330,000; AID 504842; purified Mm-Cpn ATPase, ADP Transcreener TR-FRET; Potency, µM (top dose mostly 76.9 µM), inactives show top-dose activity, negative = inhibition, most hits filed as inhibitors; note: potency is the fitted concentration of half-maximal effect; nearly all actives have a fitted effect of over 80% in size
#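 ATPase turnover read by TR-FRET ADP competition (Eu cryptate antibody/ADP-d2, 665/590 nm): 10uM ATP final, 25nM Mm-CPN final, 30 min 37degC after 10-min compound preincubation, pH 7.4 Tris/KCl/MgCl2/DTT buffer.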
# VDR inh = blocks the human vitamin D receptor. P11473. VDR-SRC2-3 peptide fluorescence polarization, 2 h. Potency, µM, inactives show max response, negative = inhibition, most hits filed as inhibitors. hit rate 0.93% among 400,000. AID 504847; note: potency is the fitted concentration of half-maximal effect
# Target sequence (P11473 whole entry, looked up): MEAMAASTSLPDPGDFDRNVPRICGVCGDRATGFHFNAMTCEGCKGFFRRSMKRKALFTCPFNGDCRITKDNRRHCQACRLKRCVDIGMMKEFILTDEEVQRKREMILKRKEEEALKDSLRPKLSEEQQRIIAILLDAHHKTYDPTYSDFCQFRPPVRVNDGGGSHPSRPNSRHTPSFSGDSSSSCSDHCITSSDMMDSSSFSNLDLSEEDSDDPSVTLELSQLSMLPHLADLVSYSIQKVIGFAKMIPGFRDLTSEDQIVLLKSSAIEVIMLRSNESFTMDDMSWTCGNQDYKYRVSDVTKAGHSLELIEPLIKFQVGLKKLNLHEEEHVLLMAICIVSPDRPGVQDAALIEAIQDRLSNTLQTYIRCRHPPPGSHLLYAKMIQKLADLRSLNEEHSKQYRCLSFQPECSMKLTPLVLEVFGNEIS
#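 Signal is fluorescence polarization, reporting how far test compounds block the interaction of VDR with the SRC2-3 coregulator peptide after a 2 h room-temperature incubation.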
# PLK1 PBD block = blocks phosphopeptide binding to human PLK1 polo-box domain | Plk1 PBD binding of FITC phosphopeptide, fluorescence polarization | Potency, µM, inactives show max response, negative = inhibition, actives largely listed as inhibitors | P53350 | hit rate 2.8% among 360,000; note: potency is the fitted concentration of half-maximal effect; series mostly up to about 57 µM; nearly all actives have a fitted effect of over 65% in size
# G9a inh = inhibitors of human histone lysine methyltransferase G9a; Potency, µM (doses to about 102 µM), inactives show top-dose activity, negative = inhibition, most hits filed as inhibitors; hit rate 8.8% among 350,000; G9a H3K9 monomethylation, AlphaScreen, 2 h; Q96KQ7; note: potency is the fitted concentration of half-maximal effect; nearly all actives have a fitted effect of over 75% in size
# Target sequence (Q96KQ7 913-1193 limits assumed): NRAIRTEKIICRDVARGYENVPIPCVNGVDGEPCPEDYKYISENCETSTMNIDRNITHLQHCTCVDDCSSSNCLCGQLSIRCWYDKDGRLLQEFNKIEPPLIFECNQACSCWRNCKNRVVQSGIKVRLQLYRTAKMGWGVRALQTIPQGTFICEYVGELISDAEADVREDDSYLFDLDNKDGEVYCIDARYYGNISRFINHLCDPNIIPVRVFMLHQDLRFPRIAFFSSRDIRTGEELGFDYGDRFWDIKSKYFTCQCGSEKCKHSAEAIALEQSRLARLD
#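 Chemiluminescent proximity detection of H3K9 monomethylation, read after 10 min bead incubation in the dark. Reaction: 20 nM G9a, 500 nM biotin-H3K9 peptide, 20 uM SAM cofactor, 2 h, room temperature, following 15 min enzyme-compound preincubation.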
# Sfp inh = inhibitors of Bacillus subtilis Sfp phosphopantetheinyl transferase. Q9F4F7. AID 1490. hit rate 3.5% among 310,000. Potency, µM, inactives show largest response in the series, negative = inhibition, usual class: inhibitors. Biochemical Sfp PPTase activity, qHTS;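 note: the enzyme is Sfp with the accession as filed and its product quenches rhodamine fluorescence; potency is the fitted concentration of half-maximal effect; 0% = enzyme reaction without inhibitor and -100% = no enzyme wells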
#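 Buffer: 50 mM Hepes-Na pH 7.6, 10 mM MgCl2, 0.01% Nonidet P-40, 0.01% BSA. Enzyme 15 nM, pre-exposed to compound 15 min; substrates then added and fluorescence change tracked over 30 min.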
# CCT modulator = cytosolic chaperonin activity modulation. purified chaperonin ATPase assay, HTRF ADP detection, 30 min. activity change, % (concentration not given with the values), hits read low. hit rate 0.3% among 360,000; in the data active = activity change below about -30%
#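 We incubate TRiC, 40 or 20 nM final, with library compounds at 76 uM and 10 uM ATP for 30 min at 37 °C. ADP formed is detected with Transcreener HTRF reagents after 30 min at room temperature.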
# * hit, by the source's call; ? = inconclusive; . = no result given; [ ] = remark or other dose. Shown are actives, neighbours in structure and some others; about 10% of the full set was active somewhere. Unless noted, calls come from the whole dose curve; as a rule, active = well fitted curve in the direction sought with a large enough effect; inconclusive = small, poorly fitted or top-dose-only effect, or another doubt; inactive = no such curve, though single readings can be large; an effect the other way counts as inactive or inconclusive. Unless noted, % is set by controls: 0 for no effect and ±100 for the full control effect.
SMILES,MmCpn inh,VDR inh,PLK1 PBD block,G9a inh,Sfp inh,CCT modulator
Oc1ccc(/C=N/Nc2ccc(Cl)nn2)c(O)c1O,-3%,-2%,17µM*,?,10µM*,0
CCOc1ccccc1NC(=O)C(=O)NCCc1sc2nc(-c3ccc(OC)cc3)nn2c1C,.,5%,.,8%[59 µM],.,.
C=C/C1=C/Cc2ccccc2[C@H](C[N+](=O)[O-])C(C(C)=O)(C(=O)OC)C1 (stereo partly specified),.,-5%,.,.,0%,.
CC(C)[C@H](NC(=O)OC(C)(C)C)[C@@H](O)CC(=O)C(C)(C)C,.,.,.,.,3%,.
COC(=O)C(CSCc1ccccc1)NC(=O)CSc1nc(C)cc(=O)[nH]1 (stereo unspecified),4%,15%,27µM*,0%,-10%,-5
CCN(c1ccccc1)S(=O)(=O)c1nnc(NC(=O)COc2cccc(C)c2)s1,.,0%,.,0%[59 µM],.,.
Cc1cccc(N2C(=O)/C(=C/c3cccnc3)SC2=S)c1,-1%,-13%,-10%,16µM*,14%,1
COc1ccccc1CC(=N)N1C[C@@H]2C(=O)CCC(c3ccccc3)(c3ccccc3)[C@@H]2C1,.,-8%,.,.,-11%,.
Cc1cc(Br)ccc1SCC(=O)OCC(=O)c1c(N)n(C)c(=O)n(C)c1=O,1%,6%,-1%,-36%[59 µM],-11%,-2
COc1ccccc1CN1CC[C@@]2(CCCN(C(=O)c3cc(C(F)(F)F)cc(C(F)(F)F)c3)C2)C1,.,?,.,-4%[12.7 µM],-5%,.
COC(=O)N/N=C/c1cccs1,3%,11%,-5%,10%,15%,-1
COc1ccc(N2C(=O)[C@@H]3[C@H](C2=O)[C@H]2c4ccccc4C=CN2[C@@H]3C(C)=O)cc1,1%[15.4 µM],-1%,?,8.9µM*,-16%,3
COc1ccc(Cc2nnc(SCC(=O)N3CCCCC3)o2)cc1,0%,-14%,?,71µM*,-11%,1
O=C(Nc1ccc(Cl)cc1)Nc1ccc(S(=O)(=O)Nc2ncccn2)cc1,3%,-12%,-7%,-33%,15%,0
Cc1oc(C(C)(C)C)cc1C(=O)NC(Cc1ccccc1)C(=O)O (stereo unspecified),-2%,-15%,-8%,1%,20%,-8
NC(=O)CSc1oc(-c2ccco2)nc1S(=O)(=O)c1ccc(F)cc1,1%,3%,-21%,?,-3%,-1
Cc1ccc2cccc(OCC(=O)NCc3ccco3)c2n1,2%,7%,-10%,-22%[59 µM],28µM*,-4
CC(=O)Nc1ccc(CN2CCCN(C)CC2)cc1,-2%,-7%,3%,20µM*,-29%,0
COc1ccc(N2C(=O)C(Cl)=C(Nc3ccccc3OC)C2=O)cc1,0%,-8%,2%,45µM*,-9%,0
CCn1c(CNC(=O)c2ccc(OC)cc2)nnc1SCC(=O)Nc1ccc(C)cc1,.,-5%,.,4%[59 µM],.,.
Cc1c(C(=O)N(C)C)sc2c1c(=O)n(-c1ccc(Cl)c(Cl)c1)c(=O)n2Cc1ccc(F)cc1,.,7%,.,6%[59 µM],.,.
O=C(CSc1nc2ccccc2s1)Nc1ccc2c(c1)oc1ccccc12,-4%,2%,-12%,-4%[59 µM],-1%,1
Cc1ccc(C(=O)/C=C/c2ccccc2)o1,-12%,?,-13%,-1%[59 µM],6%,2
CCOc1cc(CN2CCN(S(=O)(=O)Cc3ccccc3)CC2)ccc1OC,0%,-9%,-8%,16%,20%,1
CCn1cc(C(=O)O)c(=O)c2cc(F)c(N3CCN(C(=S)NC(=O)c4ccc(F)cc4)CC3)cc21,1%,30%,-20%,.,-4%,0
SMILES,MmCpn inh,VDR inh,PLK1 PBD block,G9a inh,Sfp inh,CCT modulator
CC(=O)N=Cc1c(C)c(C#N)c(=O)n(C)c1O,-1%,6%,-18%,45µM*,?,-1
CCN(Cc1ccccc1)C(=O)CN(c1ccc(OC)cc1)S(=O)(=O)c1c(C)nn(C)c1C,.,1%,.,0%[59 µM],.,.
CCN(CC)CCN(C(=O)CCS(=O)(=O)c1ccccc1)c1nc2cc(OC)c(OC)cc2s1,0%,-11%,-24%,18µM*,?,1
CC#CCN1c2ccccc2[C@]23C[C@@H](C(=O)OC)N(S(=O)(=O)c4ccc(OC)cc4)C2=NC(C(=O)OC)=C(C(=O)OC)[C@H]13,.,.,.,.,-2%,.
O=C(O)c1ccccc1NS(=O)(=O)c1ccc(NNC(=S)Nc2ccc(OC(F)F)cc2)c([N+](=O)[O-])c1,-3%,?,11µM*,10µM*,?,1
Clc1ccccc1CN1CCN(c2ncccn2)CC1,1%,-14%,-4%,32µM*,-22%,3
Cc1cc2cc(C=O)c(Cl)nc2cc1C,0%,-4%,-9%,19%[0.501 µM],32µM*,-2
CC(C)CNCC(=O)N1c2ccccc2Sc2ccccc21,-3%,-3%,-1%,35µM*,-22%,-2
Cc1cc(NS(=O)(=O)c2ccccc2)ccc1NS(=O)(=O)c1ccccc1,.,3%,2%,.,.,0
CC[N+]1(C)CCC(O)(c2ccc(OC)cc2)C(C(=O)c2ccc(OC)cc2)C1 (stereo unspecified),.,?,6.7µM*,.,.,1
C=CCOc1ccc(/C(O)=C2/C(=O)C(=O)N(CCCn3ccnc3)C2c2ccco2)cc1 (stereo unspecified),-2%,3%,-3%,20µM*,22%,1
CC(C)NC(=O)C1=CC(c2ccc3c(c2)OCO3)=NS(=O)(=O)N1C,.,-3%,.,-5%[59 µM],.,.
CCOC(=O)C1CCN(C(=O)COC(=O)COc2ccc(Cl)cc2)CC1,4%,-1%,11%,3%,19%,-30*
CCN(CC)c1ccc(C(=O)NCc2nc3cccnc3n2Cc2ccc(C)cc2)cc1,.,5%,.,-2%[59 µM],.,.
COc1ccccc1NC(=O)N1CCCC1,2%,-6%,1%,-4%,10%,3
CCSc1nc2c([nH]c3ccccc32)c(=O)n1-c1ccc(OC)cc1,.,9%,.,7%[59 µM],.,.
CO[C@@H]1COC(=O)[C@@H](CCSC)NC(=O)C/C=C\[C@@H](C)COC(=O)CCC[C@H]1C,.,.,.,.,0%,.
Cc1ccc(OCCCCN2CCCCC2)c(C)c1,-1%,-27%,-4%,-11%,1%,1
COc1ccc(Cl)cc1NC(=O)C(C)n1nnc2sc3c(c2c1=O)CCCC3 (stereo unspecified),.,16%,.,14µM*,.,.
CCCCC[C@@H]1C=C(C(=O)O)[C@H](c2ccc(CC)cc2)N1S(=O)(=O)c1ccc(C)cc1,1%,-6%,27µM*,.,.,1
C=CCNC(=O)c1onc(CSc2nc3ccccc3[nH]2)c1C(=O)NCC=C,-1%,-15%,0%,56µM*,2%,-2
CON/C=N/C(=S)Nc1ncc(C(F)(F)F)cc1Cl,0%,13%,-12%,-8%,11µM*,-3
